Laboratory results taken from PubChem BioAssay (NCI).
About 79,000 compounds went through this panel and 15% of them were active in at least one assay; those are over-represented in the sample as a whole. Activity calls are given as the source filed them. Cut-off read from the data, not from the text of the source: active = growth inhibition above about 70%; inactive = the rest.

experiment: NCI Yeast Anticancer Drug Screen. Data for the mec2-1 strain (AID 157); conditions: S. cerevisiae mec2-1 strain, at 50.0 µM, active compounds read high
Experimental: Growth inhibition of yeast strains with defined genetic alterations is measured as a screen for potential anti-cancer activity. Selected strains with alterations in DNA damage repair or cell cycle control were exposed to compounds and growth inhibition was measured relative to vehicle treated controls. The strain used in this assay is mec2-1

Compound | growth inhibition
CCOC(=O)C(=O)NC12CC3CC(CC(C3)C1)C2 | -17.6% (inactive)
O=C1c2ccccc2-c2cccc3ccc(-c4ccccc4)c1c23 | 1.9% (inactive)
Cc1nc2c(o1)C(=Nc1ccccc1)c1ccccc1C2=Nc1ccccc1 | -23.4% (inactive)
C=CC(C)(C)C1=CC(=O)C(OC)=CC1=O | -6.15% (inactive)
COc1ccc(/C=C2/C(=O)N=C(NC(C)=O)N2C)cc1OC | -14.2% (inactive)
CC1=CC(=O)CC(C)(C)C1(O)/C=C/C(C)=C/C(=O)O (stereo not given) | -28.5% (inactive)
COc1ccc(Cc2coc3ccccc3c2=O)cc1 | 7.35% (inactive)
NS(=O)(=O)c1cccc([N+](=O)[O-])c1 | 5% (inactive)
C/C(CC(=O)Nc1ccc(C)cc1C)=N/N=C(N)N | -17.2% (inactive)
O=S(=O)(O)C(O)C(F)(F)C(F)(F)C(F)(F)F (stereo not given) | -1.75% (inactive)
C(=N\OCc1ccccc1)/c1ncccc1C1OCCO1 | -23.1% (inactive)
NC(=O)C1=C(O)C(=O)NC1=O | 1.55% (inactive)
C/C(CCc1ccccc1Br)=N/NC(N)=O | -0.9% (inactive)
Cc1ccc(N=Nc2sc(N)nc2-c2ccc(Cl)cc2)cc1 | -2.55% (inactive)
O=S(=O)(c1ccccc1)c1ccccc1Br | 14.8% (inactive)
CC(=O)Nc1ccc([N+](=O)[O-])cc1[N+](=O)[O-] | -10.9% (inactive)
CN(C)C1=NC(NC2CCCCC2)(N(C)C)OC(N(C)C)=N1 (stereo not given) | -0.9% (inactive)
Cc1cc(C)c2nc(N)sc2c1 | 9.35% (inactive)
COc1ccccc1NC(=O)Oc1ccc(C#N)cc1 | -14.5% (inactive)
NCCN(Cc1ccccc1)C1CC1 | -33.6% (inactive)

Compound | growth inhibition
O=C(/C=C/c1ccccc1O)c1ccccc1 | -15.7% (inactive)
O=C(c1ccc(Cl)c(Cl)c1)N1CCCCC1 | -7% (inactive)
O=S(O)c1cc(Cl)c(O)c(Cl)c1 | 1.3% (inactive)
CCCCCCCC(=O)N1C2CN3C4=C(C(=O)C(N)=C(C)C4=O)C(COC(N)=O)C3(OC)C21 (stereo not given) | 13.1% (inactive)
Cc1ccc(N=C2C(=Nc3ccc(C)cc3)N(c3ccc(C)cc3)C(=S)N2C(=O)c2ccccc2)cc1 | -27.1% (inactive)
CCCC(=O)Oc1ccc(Cl)cc1C | -1.05% (inactive)
C=C(Cl)CSC(C)(C)C | 5.8% (inactive)
Cc1ccccc1C(c1ccccc1C)C(CC(=O)O)CC(=O)O | 14.2% (inactive)
CCCCCCCCCCCCSCCO | 10.8% (inactive)
Br | -33.1% (inactive)
CC(O)C(C)(C)O (stereo not given) | -8.85% (inactive)
CCOCC(=O)N[C@H]1CCc2cc(OC)c(OC)c(OC)c2-c2ccc(OC)c(=O)cc21 | -32.8% (inactive)
CCOC(=O)C1(F)S(=O)(=O)OCCOS1(=O)=O | -9.95% (inactive)
O=C(c1ccccc1)c1ccccc1O | -10.7% (inactive)
CNc1ncc(-c2nnnn2-c2ccccc2)c(CN(C)C)n1 | -3.05% (inactive)
Cc1cccc(C)c1NCC(=O)NN | 6.05% (inactive)
CCCCCCCCCCCCCCCCS(=O)(=O)N/N=C(\c1ccc(C(C)C)cc1)N1CCOCC1 | -18.4% (inactive)
O=C(Nc1cccc2ccccc12)c1ccco1 | 16.5% (inactive)
CSc1nc2c(c(=O)n1C)N=C(c1ccc([N+](=O)[O-])cc1)CC(c1ccccc1)N2 (stereo not given) | 3.1% (inactive)
CCCC(SCCO)C(CC)CSCCO (stereo not given) | -9.55% (inactive)
